Screening results as filed in PubChem.
TEAD-YAP block – TEAD-YAP interaction inhibition, primary screen, TEAD-YAP interaction inhibitor project, luminescence, HEK-TIYL cells. TEAD-Gal4/YAP UAS-luciferase luminescence. inhibition, % at 9.12 µM. 1.4% of 640,000 active. AID 1259422, 2018; in the data active means inhibition above about 32%;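 further: 0% = median of test compound wells and 100% = reference inhibitor wells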
GPR151 activ – activators of human GPR151, primary screen, cell-based, PathHunter beta-arrestin, luminescence; G-protein coupled receptor 151 (Homo sapiens), Q8TDV0; PathHunter beta-arrestin GPR151 cells; activation, % at 11.2 µM; 1% of 650,000 active; in the data active means activation above about 4.9%;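 further: 0% = median of compound wells and 100% = cells with positive control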
Target sequence (Q8TDV0 whole entry, looked up): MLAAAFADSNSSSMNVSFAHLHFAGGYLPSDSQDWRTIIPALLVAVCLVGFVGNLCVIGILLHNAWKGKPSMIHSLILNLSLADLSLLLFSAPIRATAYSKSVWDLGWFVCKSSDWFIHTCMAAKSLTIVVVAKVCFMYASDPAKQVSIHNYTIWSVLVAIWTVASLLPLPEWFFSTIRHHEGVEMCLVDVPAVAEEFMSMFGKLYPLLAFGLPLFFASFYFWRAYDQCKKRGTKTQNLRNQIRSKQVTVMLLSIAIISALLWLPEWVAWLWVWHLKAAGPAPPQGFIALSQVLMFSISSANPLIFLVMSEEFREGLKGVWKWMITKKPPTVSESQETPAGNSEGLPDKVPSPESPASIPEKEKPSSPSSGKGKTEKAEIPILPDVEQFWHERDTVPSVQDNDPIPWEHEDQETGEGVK
FBW7 act – FBW7 E3 ligase activators, primary screen, biochemical, AlphaScreen, human; AlphaScreen FBW7–phospho-cyclin E peptide binding, activator screen; normalized activity (activation), % at 26.1 µM; 0.13% of 650,000 active; AID 1259310, 2017; in the data active means normalized activity above about 1.9%;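 further: purified mutant Fbw7 with reduced substrate affinity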
MITF inh – MITF inhibitors, primary screen, biochemical, AlphaScreen, human; AlphaScreen MITF homodimerization, bead proximity signal; inhibition, % at 2.6 µM; 0.91% of 650,000 active; in the data active means inhibition above about 50%;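 further: 0% = vehicle wells with protein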
MITF confirm – MITF inhibitors, retest of hits, confirmation, biochemical, AlphaScreen, triplicate | AlphaScreen MITF homodimerization, biotin/His-MITF beads | inhibition, % at 2.6 µM | AID 1259372, 2018 | shares compounds with MITF inh | 16% of 4,700 active;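 active means inhibition above a cutoff derived from the DMSO control wells, cut at about 28% in these data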;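 further: 0% = MITF dimer wells with DMSO only; inhibitors lower the bead chemiluminescence by keeping MITF from dimerizing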
AlphaScreen intf2 – AlphaScreen optical interference compounds, counter-screen for MITF inhibitor project, biochemical, triplicate; LysRS AlphaScreen counterscreen, signal interference; 7.6% of 4,700 active; shares compounds with MITF inh; inhibition, % at 2.6 µM;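 active means inhibition above a cutoff derived from the DMSO control wells, cut at about 30% in these data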
* = called active by the depositor. Sampled rows, rich in hits. Any-hit rate of the full collection: about 3.4%.

`Fc1cccc(CN2CCN(C3CCCCCC3)CC2)c1` gave TEAD-YAP block -2, GPR151 activ 0, FBW7 act 0, MITF inh 66*, MITF confirm 6 and AlphaScreen intf2 13.
Screening CCOc1ccc(NC(=O)CSC2=C(C#N)C(c3ccco3)C(C(=O)Nc3ccccc3C)=C(C)N2)cc1 (centres undefined) returned TEAD-YAP block 7, GPR151 activ 1, FBW7 act 0, MITF inh 63*, MITF confirm 0 and AlphaScreen intf2 3.
`CN(C)c1ccc(C(=O)Nc2cc(C(N)=O)c(Cl)cc2Cl)cc1` gave TEAD-YAP block -8, GPR151 activ -1, FBW7 act 0 and MITF inh -6.
Screening Cc1cccc(C(C)(C)C)c1OCCCN1CCN(C)CC1 returned TEAD-YAP block 2, GPR151 activ 1, FBW7 act 0, MITF inh 68*, MITF confirm -11 and AlphaScreen intf2 -7.
For COc1ccc(/C=N/Nc2nncc(-c3ccccc3)n2)cc1Br the results were TEAD-YAP block -4, GPR151 activ 0, FBW7 act 0, MITF inh 65*, MITF confirm -11 and AlphaScreen intf2 -9.
CN(C)c1ccc(C(=O)NCc2ccc3c(c2)CCO3)cc1 was read as TEAD-YAP block -3, GPR151 activ 0, FBW7 act 1 and MITF inh -5.
For O=C(C1c2ccccc2Oc2ccccc21)N1CCCC(c2nc(-c3cccnc3)n[nH]2)C1 (centres undefined) the results were TEAD-YAP block -1, GPR151 activ 0, FBW7 act 0, MITF inh 62*, MITF confirm 7 and AlphaScreen intf2 14.
O=C(c1cnc(N2CCN(c3ccccn3)CC2)c2ccccc12)N1CCN(c2cccc(Cl)c2)CC1 was read as TEAD-YAP block 12, GPR151 activ 0, FBW7 act 0 and MITF inh 5.
Screening FC(F)(F)c1ccccc1CN1CCN(Cc2ccc3ccccc3c2)CC1 returned TEAD-YAP block 6, GPR151 activ 1, FBW7 act 0, MITF inh 83*, MITF confirm 18 and AlphaScreen intf2 23.
For O=C1N[C@@H](Cc2c[nH]c3ccccc23)C(=O)N2CCN(C(=O)c3cc(F)ccc3F)C[C@H]12 the results were TEAD-YAP block -2, GPR151 activ -2, FBW7 act 0 and MITF inh -4.
`O=C(NCCN1CCOCC1)C1CCN(Cc2ccc(Cl)c(Cl)c2)CC1` gave TEAD-YAP block -2, GPR151 activ -1, FBW7 act 1, MITF inh 69*, MITF confirm -5 and AlphaScreen intf2 -1.
`CC1=NN(c2ccc(Cl)cc2)C(=O)/C1=C/c1ccc2c(c1)OCO2` gave TEAD-YAP block 0, GPR151 activ 0, FBW7 act 0 and MITF inh 7.
`CC(C)Cc1nnc2sc(NC(=O)C(C)C)nn12` gave TEAD-YAP block 0, GPR151 activ -1, FBW7 act 0 and MITF inh 3.
Screening COCCOC(=O)C1=C(C)NC2=C(C(=O)CC(C)(C)C2)C1c1ccccn1 (centres undefined) returned TEAD-YAP block 1, GPR151 activ 1, FBW7 act 0 and MITF inh 4.
For CN1CC(=O)N2CCN(C(=O)c3ccccc3Cl)C[C@@H]2C1=O the results were TEAD-YAP block 8, GPR151 activ 0, FBW7 act 1, MITF inh 54*, MITF confirm -2 and AlphaScreen intf2 -4.
CCc1nc(SCC(=O)c2ccc(OC)cc2)n[nH]1 was read as TEAD-YAP block -8, GPR151 activ 0, FBW7 act 0, MITF inh 51*, MITF confirm 8 and AlphaScreen intf2 13.
CC(=O)Nc1ccc(Nc2nc(Nc3ccc4ncccc4c3)nc3c2ncn3-c2ccsc2)cc1 was read as TEAD-YAP block 30, GPR151 activ 0, FBW7 act 0 and MITF inh 8.
NCCNCCOCCOc1cccc(Cl)c1Cl was read as TEAD-YAP block 1, GPR151 activ -1, FBW7 act 0, MITF inh 51*, MITF confirm 10 and AlphaScreen intf2 22.
For CSCCC(NC(=O)CCN1C(=O)c2ccccc2C1=O)C(=O)O (centres undefined) the results were TEAD-YAP block 1, GPR151 activ 1, FBW7 act 0 and MITF inh 4.
`CCN1CCN(CC(=O)Nc2ccccc2)CC1` gave TEAD-YAP block 2, GPR151 activ 1, FBW7 act 0, MITF inh 59*, MITF confirm -1 and AlphaScreen intf2 10.
For Cc1ccc(NC(=O)C2(N(Cc3ccccc3)C(=O)Cc3nc(N)n[nH]3)CCCCC2)cc1 the results were TEAD-YAP block 9, GPR151 activ 1, FBW7 act 0, MITF inh 58*, MITF confirm 100* and AlphaScreen intf2 100*.
`COc1ccc(-c2ncc(C(=O)NCCN(C(C)C)C(C)C)s2)cn1` gave TEAD-YAP block 8, GPR151 activ 1, FBW7 act 0 and MITF inh -6.
Screening Cc1ccc([N+](=O)[O-])cc1N(CC(=O)Nc1ccccc1Cl)S(C)(=O)=O returned TEAD-YAP block -21, GPR151 activ -1, FBW7 act 0 and MITF inh 0.
COc1cccc(/C=N\NC(=O)Cn2c(-c3nonc3N)nc3ccccc32)c1O was read as TEAD-YAP block 29, GPR151 activ -1, FBW7 act 0 and MITF inh 12.
`C/C(=N/NC(=O)CNC(=O)c1ccccc1O)c1ccc(F)cc1` gave TEAD-YAP block -1, GPR151 activ -1, FBW7 act 0 and MITF inh 12.
Screening COc1ccc(C2c3[nH]c4ccccc4c3CCN2C(=O)CNC(C)=O)c(C)c1C (centres undefined) returned TEAD-YAP block 4, GPR151 activ -1, FBW7 act 0 and MITF inh -7.
For Cc1ccc([N+](=O)[O-])cc1NC(=O)c1c(-c2c(Cl)cccc2Cl)noc1C the results were TEAD-YAP block -8, GPR151 activ -1, FBW7 act 0 and MITF inh -10.
For COc1cccc(/C=N/NS(=O)(=O)c2ccc(C)cc2)c1 the results were TEAD-YAP block 0, GPR151 activ 1, FBW7 act 0, MITF inh 77*, MITF confirm -3 and AlphaScreen intf2 -7.
For CCOc1ccccc1OCCN1CCN(Cc2ccccc2)CC1 the results were TEAD-YAP block 4, GPR151 activ 2, FBW7 act 0, MITF inh 64*, MITF confirm -10 and AlphaScreen intf2 -5.
`Cc1nc(-c2ccc(NC(=O)c3ccc(C)c(C)c3)cc2)cs1` gave TEAD-YAP block -64, GPR151 activ -1, FBW7 act 0 and MITF inh 2.
